About 83,000 compounds went through this panel and 20% of them were active in at least one assay; those are over-represented in the sample as a whole.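 The test compound was applied at a single concentration to cells in 96-well plates for 48 hours, and percent growth was recorded.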 Unmarked numbers belong to inactive results. Activity calls are given as the source filed them. Rule for the calls: active = growth percent below 10; inactive = the rest.
What was measured:
Experiment in all cases: NCI-60 one-dose screen, 48 h (100 = growth as untreated, 0 = no growth, -100 = all killed)
Conditions in all cases: 10 µM unless noted
HCT-15 colon = system: HCT-15 colon
HT29 colon = system: HT29 colon
SNB-75 CNS = system: SNB-75 CNS
SNB-19 CNS = system: SNB-19 CNS
U251 CNS = system: U251 CNS
PC-3 prostate = system: PC-3 prostate
SK-MEL-5 melanoma = system: SK-MEL-5 melanoma
UACC-62 melanoma = system: UACC-62 melanoma
LOX IMVI melanoma = system: LOX IMVI melanoma
SK-MEL-28 melanoma = system: SK-MEL-28 melanoma

| Compound | growth (HCT-15 colon) | growth (HT29 colon) | growth (SNB-75 CNS) | growth (SNB-19 CNS) | growth (U251 CNS) | growth (PC-3 prostate) | growth (SK-MEL-5 melanoma) | growth (UACC-62 melanoma) | growth (LOX IMVI melanoma) | growth (SK-MEL-28 melanoma) |
| --- | --- | --- | --- | --- | --- | --- | --- | --- | --- | --- |
| COC(=O)[C@H](Cc1cn(C)cn1)NC(=O)[C@H](CC(=O)OCc1ccccc1)NC(=O)Nc1cc(C(F)(F)F)cc(C(F)(F)F)c1 | -82.2% [100 µM] (active) | -85.2% [100 µM] (active) | -98.6% [100 µM] (active) | -93% [100 µM] (active) | -96.5% [100 µM] (active) | -94.1% [100 µM] (active) | -97.3% [100 µM] (active) | -98.3% [100 µM] (active) | -85.3% [100 µM] (active) | -95.6% [100 µM] (active) |
| CC(=O)O.[In] | 109% | 105% | 90.6% | 109% | 98.8% | 99.7% | 95.2% | 102% | 35.3% | 112% |
| O=C(N/N=C/c1ccccc1Cl)c1cccc2ccccc12 | 102% | 105% | 83.1% | 98.3% | 98.4% | 99.6% | 104% | 99.8% | 103% | 95.4% |
| CC1C(=O)CCCC1=O | 96.6% | 94% | 90.9% | 106% | 108% | 108% | 106% | 103% | 106% | 105% |
| CCCCCCCCCCCCCCCCCC(=O)Nc1ccc(O)cc1 | 110% | 96.7% | 72% | 118% | 93.4% | 66.6% | 105% | 102% | 96.9% | 103% |
| COc1cc(Cn2ccc3c2-c2oncc2CC3)cc(OC)c1 | 27.2% | 14.9% | -16% (active) | 43.7% | 42.4% | 57.9% | 13.9% | 38.3% | 40.1% | 48.9% |
| COc1ccc(C(=O)c2no[n+]([O-])c2C(=O)c2ccc(OC)cc2)cc1 | 20.1% | 10.1% | -99.3% (active) | 97.7% | 35.9% | -37.7% (active) | 85.5% | 78.9% | -69.2% (active) | 109% |
| CC1CCCCC[N+]12CCCC2 (stereo not given) | 95.6% | 107% | 95% | 106% | 85.3% | 93.4% | 99.5% | 103% | 95.8% | 109% |
| O=C(C(=O)N1CCOCC1)c1ccc(O[C@H]2O[C@H](CO)[C@@H](O)[C@H](O)[C@@H]2O)cc1 | 97.4% | 93.4% | 100% | 109% | 104% | 88.8% | 97.4% | 97.1% | 102% | 117% |
| Cc1ccc(C(=O)Nc2ccc(CN3CCN(C)CC3)c(C(F)(F)F)c2)cc1C#Cc1cnc(N)c2ccc(F)cc12 | -93.4% (active) | -85% (active) | -70.4% (active) | -99.1% (active) | -89.2% (active) | -82.7% (active) | -96% (active) | -83.9% (active) | -91.4% (active) | -96.2% (active) |
| CCOC(=O)/C(C#N)=C(/CC)OCC | 109% | 103% | 90.8% | 106% | 103% | 93.6% | 110% | 110% | 91.4% | 106% |
| Nc1ccc(S(=O)(=O)c2ccc(NO)cc2)cc1 | 116% | 101% | 87.8% | 97.1% | 101% | 96.8% | 102% | 115% | 99.5% | 105% |
| COC(=O)c1ccc2[nH]c(O)c(C(=Nc3ccc(N(C)C(=O)CN4CCN(C)CC4)cc3)c3ccc([N+](=O)[O-])cc3)c2c1 | 73% | 38% | 54.7% | 80.1% | 42.6% | 35.1% | 49.4% | 52.7% | 46.2% | 64.9% |
| N=C(N)N=Nc1ccc(NN=C(N)N)cc1 | 102% | 91.1% | 76.4% | 94.2% | 91.8% | 45.9% | 94% | 90.8% | 96.4% | 103% |
| Clc1ccc(I)c2ccccc12 | 96.4% | 111% | 96.5% | 110% | 96.3% | 102% | 109% | 111% | 59.4% | 114% |
| CC(=O)Nc1nc(C)c(C(=O)NNC(=O)Nc2ccccc2)s1 | 96.7% | 99% | 98.4% | 93.9% | 102% | 85.2% | 97% | 78.1% | 97.9% | 105% |
| O=C1OC(c2ccc(-c3ccccc3)cc2)=C/C1=C/c1c2ccccc2cc2ccccc12 | 74.8% | 103% | 78.7% | 94.1% | 98% | 98.5% | 104% | 99.3% | 95.8% | 87.7% |
| COCC(=O)NNc1[nH]c(-c2ccc(OC)cc2)cc1C#N | 107% | 110% | 120% | 114% | 103% | 97% | 117% | 99.4% | 110% | 120% |
| C/C(=N\Nc1cccc(Cl)n1)c1ccccn1 | 23.5% | 26.2% | 36.6% | 23.1% | 14.5% | 29.3% | -51.6% (active) | -24.1% (active) | 0.322% (active) | 14.2% |
| COc1ccc(/C=C(/C(=O)N2CCCCC2)c2cc(OC)c(OC)c(OC)c2)cc1 | 26.8% | 5.67% (active) | -15.6% (active) | 32% | 26% | 12.4% | 26.8% | 36.5% | 36.5% | 54.1% |
| CC(=O)CC(=O)OC/C=C(/C)CCC=C(C)C | 102% | 108% | 105% | 107% | 104% | 111% | 99.6% | 97.9% | 97.7% | 113% |
| C=C(NC(=O)[C@H](C(C)C)N(C)c1cccc2[nH]ccc12)C(=O)OC | 95.7% | 99.1% | 105% | 103% | 99.6% | 101% | 99.4% | 90.5% | 94.3% | 104% |
| Brc1c(-c2ccncc2)nc2n1CCS2 | 105% | 87% | 101% | 103% | 91.3% | 84.5% | 103% | 84.4% | 89.4% | 93.5% |
| O=[N+]([O-])c1ccc(-c2ncc(-c3ccc(O)cc3O)[nH]2)cc1 | 100% | 123% | 103% | 93.3% | 103% | 98% | 109% | 95.3% | 103% | 108% |
| CCCCCCNC(=O)Oc1ccc(/C(=C(/C)Cc2ccc(OC)cc2)c2ccc(OCCN3CCCCC3)cc2)cc1 | 31.6% | 19.5% | 66.7% | 86.3% | 63.1% | 76.4% | 80.4% | 88.4% | 82.9% | 96.8% |
| C[C@H]1C[C@@H](n2cnc3c(N)nccc32)[C@H](O)[C@@H]1O | 87.8% | 89.2% | 100% | 82% | 69.2% | 110% | 96.7% | 98.7% | 79.8% | 88% |
| O=C(/C(Br)=C/c1ccccc1)c1ccccc1 | -21.9% (active) | -66.2% (active) | 80.3% | 96.2% | 5.38% (active) | 87.8% | 84.9% | 8.01% (active) | -92.2% (active) | 42.8% |
| C=CCSc1nnc(COc2ccc3c(C)c(Cc4ccccc4)c(=O)oc3c2C)o1 | 104% | 98.3% | 89.1% | 93.4% | 99% | 93.2% | 101% | 92.4% | 97.6% | 117% |

From PubChem BioAssay (NCI)
